Test results: PubChem BioAssay (NCATS)
Records with an inconclusive call do not appear. A call without a number means that no potency is given here. Active and inactive are the calls of the source. Calls follow the shape of the dose curve; as a rule, active = well fitted inhibition curve with a large enough effect; inconclusive = small, poorly fitted or top-dose-only effect; inactive = no such curve, though single readings can be large or run the other way.

molecular target: Endonuclease 4 (Escherichia coli (strain K12)) (UniProt P0A6C1); assay: Counterscreen for APE1 Inhibitors: qHTS Validation Assay for Inhibitors of Endonuclease IV (AID 1708); conditions: E. coli endonuclease IV, DNA cleavage fluorescence; series mostly up to 57.1 µM
Text: Assay Provider: David M. Wilson, III, National Institute on Aging, NIH
Screening Center PI: Austin, C.P.
Screening Center: NIH Chemical Genomics Center [NCGC]
Escherichia coli endonuclease IV (Endo IV) is the key member of the AP endonuclease superfamily that catalyzes the cleavage of damaged DNA backbone immediately 5' of an AP site. E. coli EndoIV has the same functional activities as human APE1 but has no sequence or structural homology to the human protein. Herein, we utilize E. coli EndoIV to counter screen compound libraries as part of a high-throughput campaign for APE1 inhibitor identification. A concentration-response screen of the LOPAC1280 collection was performed under experimental conditions identical to those used in the APE1 screen.
Inhibition of APE1 activity was screened by utilizing double-stranded short substrate containing tetrahydrofuran (THF) abasic site labeled with rhodamine-type fluorophore (TAMRA) at the 5'-end and with non-fluorescent Black Hole Quencher-2 (BHQ-2) at the opposing 3'-end. An increase in the fluorescence intensity due to incision of the abasic site by APE1 was used to measure the enzyme activity.
Buffer: 50 mM Tris-HCl (pH 7.5) containing 50mM NaCl, 2 mM MgCl2, 1 mM DTT and 0.01% Tween-20.
Buffer in columns 3 and 4 as negative control (no enzyme).
Substrate: 50 nM final concentration of TAMRA/BHQ-2 substrate dispensed throughout the plate.
Enzyme: 2 nM E. coli EndoIV final concentration in columns 1, 2, 5-48. Column 1 is neutral (100% activity).
Control: Pintool transfer of control inhibitor NSC-13755 to column 2 of all assay plates. Two-fold, 16 pt dilution in duplicate to produce final concentrations in the 5.75 uM - 0.175 nM range.
Three uL of enzyme were dispensed to 1536-well Greiner black solid bottom plates. Compounds (23 nL) were transferred via Kalypsys pintool. The plates were incubated for 15 min at room temperature, and then 1 uL of substrate solution was added to start the reaction. The plates were immediately transferred into ViewLux High-throughput CCD imager (Perkin-Elmer) in order to measure the reaction progress in kinetic mode (three reads every 60 seconds) using 525 nm excitation and 598 nm emission fluorescence protocol. The fluorescence intensity difference between the third and the first time points was used to compute reaction progress.

`CN1C2CCC1CC(OC(=O)C(O)c1ccccc1)C2` (stereo not given) was tested. Which Potency did it give?
Its Potency is “inactive”.

Which Potency does the source give for `Cc1ccc(C(=O)O[C@H](C(=O)O)[C@@H](OC(=O)c2ccc(C)cc2)C(=O)O)cc1` (tested in a mixture with another compound) here?
Its Potency is “inactive”.

`CC1CN(S(=O)(=O)c2cccc3cnccc23)CCN1` (stereo not given) was tested. Which Potency did it give?
Its Potency is “inactive”.

With `Clc1ccc(N2CCN(Cc3c[nH]c4ncccc34)CC2)cc1` as the compound, how does the Potency read?
The Potency was “inactive”.

With `NO` as the compound, how does the Potency read?
The Potency was “inactive”.

How did the Potency turn out when `O=C1O/C(=C/Br)CCC1c1cccc2ccccc12` (stereo not given) was run?
Its Potency is “inactive”.

`N[C@@H](CC(=O)O)C(=O)O` was tested. Which Potency did it give?
Its Potency is “inactive”.

Which Potency does the source give for `O=Nc1ccc2oc(=O)ccc2c1` here?
The Potency was “inactive”.

Which Potency does the source give for `CCCCCCCCCCCCCCCCCCNC(=O)OCC(COP(=O)([O-])OCC[n+]1ccsc1)OC` (stereo not given) here?
Its Potency is “inactive”.

Which Potency does the source give for `O=C1C(SCCO)=C(SCCO)C(=O)c2ccccc21` here?
Its Potency is “inactive”.

For `CN1CCc2ccccc2Cc2[nH]c3ccccc3c2CC1`, which Potency is on record?
Its Potency is “inactive”.

With `CCCn1c(=O)c2[nH]c(-c3ccc(OCC(=O)NCCN)cc3)nc2n(CCC)c1=O` as the compound, how does the Potency read?
The Potency was “inactive”.

Which Potency does the source give for `C[C@@H](NC(=O)/C(C#N)=C/c1ccc(O)c(O)c1)c1ccccc1` here?
Its Potency is “inactive”.

For `Brc1c(Br)c(Br)c2n[nH]nc2c1Br`, which Potency is on record?
The Potency was “inactive”.

How did the Potency turn out when `O=C1NC(O)=NC1(c1ccccc1)c1ccccc1` was run?
The Potency was “inactive”.

For `CC(COc1ccc(/C=C/c2ccccc2)cc1)[N+](C)(C)C` (stereo not given), which Potency is on record?
The Potency was “inactive”.

For `NC[C@@H]1O[C@H](C23CC4CC(CC(C4)C2)C3)Cc2c1ccc(O)c2O`, which Potency is on record?
The Potency was “inactive”.

With `NCCCS(=O)(=O)O` as the compound, how does the Potency read?
Its Potency is “inactive”.

For `N#C/C(=C\c1c[nH]c2ccccc12)C(=O)c1ccc(O)c(O)c1`, which Potency is on record?
Its Potency is “inactive”.

For `CNCC[C@H](Oc1ccc(C(F)(F)F)cc1)c1ccccc1`, which Potency is on record?
The Potency was “inactive”.

For `Cn1c(=O)c2[nH]c(-c3ccccc3)nc2n(C)c1=O`, which Potency is on record?
Its Potency is “inactive”.

Which Potency does the source give for `N#C/C(=C\c1ccc(O)c(O)c1)C(=O)NCCCc1ccccc1` here?
The Potency was “inactive”.

`O=C(O)CNC(=O)C(CS)Cc1ccccc1` (stereo not given) was tested. Which Potency did it give?
Its Potency is “inactive”.

Which Potency does the source give for `NCCNC(=O)c1ncsc1-c1cccc(F)c1` here?
Its Potency is “inactive”.

`Fc1cccc(/C=N/N=C/c2cccc(F)c2)c1` was tested. Which Potency did it give?
The Potency was “inactive”.

How did the Potency turn out when `Oc1cc(O)cc(/C=C/c2ccc(O)c(O)c2)c1` was run?
The Potency was “inactive”.

Which Potency does the source give for `C=CC(N)CCC(=O)O` (stereo not given) here?
The Potency was “inactive”.

With `N.N.O=C(O)C1(C(=O)O)CCC1.[Pt]` as the compound, how does the Potency read?
The Potency was “inactive”.

With `O=c1[nH]c2ccccc2n1CCCN1CCN(C(c2ccccc2)c2ccccc2)CC1` as the compound, how does the Potency read?
Its Potency is “inactive”.

With `CN(C)C(N)=NCCC[C@H](N)C(=O)O` as the compound, how does the Potency read?
Its Potency is “inactive”.

How did the Potency turn out when `O=C(O)c1cc(=O)c2ccccc2[nH]1` was run?
Its Potency is “inactive”.

How did the Potency turn out when `O=C(/C=C/c1ccc(O)c(O)c1)OCCc1ccccc1` was run?
The Potency was “inactive”.

Which Potency does the source give for `O=C(O)/C=C/C(O)c1ccc(Cl)cc1` (stereo not given) here?
The Potency was “inactive”.

How did the Potency turn out when `CC(C)(C)c1ccc(S(=O)(=O)/C=C/C#N)cc1` was run?
The Potency was “inactive”.

With `Oc1ccc(C2CNCc3sccc32)cc1O` (stereo not given) as the compound, how does the Potency read?
Its Potency is “inactive”.

How did the Potency turn out when `COC1=C(OC)C(=O)c2ccccc2C1=O` was run?
Its Potency is “inactive”.

`CN1CCc2cccc3c2C1Cc1ccc(O)c(O)c1-3` (stereo not given) was tested. Which Potency did it give?
Its Potency is “inactive”.

With `OC[C@H]1O[C@@H](n2cnc3c(NC4CCCCC4)ncnc32)[C@H](O)[C@@H]1O` as the compound, how does the Potency read?
Its Potency is “inactive”.

For `OCC1O[C@H](O)C(Cl)C(O)C1O` (stereo not given in full), which Potency is on record?
The Potency was “inactive”.

How did the Potency turn out when `NC(CCCP(=O)(O)O)C(=O)O` (stereo not given) was run?
Its Potency is “inactive”.
